# Test results: PubChem BioAssay (NCI)
# The panel holds about 79,000 compounds, 15% with a hit somewhere; the sample as a whole holds those more often. Unmarked numbers belong to inactive results. The source made the active and inactive calls. No stated cut-off is given here; in the data, active means growth inhibition above about 70%; inactive means the rest.
# Legend:
# [1] = NCI Yeast Anticancer Drug Screen. Data for the wt1 strain (AID 149);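 further: 0% = growth of vehicle-treated wt1 cultures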; settings: S. cerevisiae wt1 strain (SPY 50644) growth inhibition, hits give high values
# In short: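 Yeast wt1 strain exposed to compounds; growth inhibition measured relative to vehicle-treated controls.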
# [2] = NCI Yeast Anticancer Drug Screen. Data for the rad50EPP+ strain (AID 151);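 further: 0% = growth of vehicle-treated control cultures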; settings: S. cerevisiae rad50 mutant strain, hits give high values
# In short: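 Vehicle-normalised growth inhibition; rad50EPP+ yeast strain, altered in DNA damage repair, compound-treated.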
# [3] = NCI Yeast Anticancer Drug Screen. Data for the mgt1 strain (AID 153); settings: S. cerevisiae mgt1 mutant growth inhibition, hits give high values
# In short: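 Vehicle-normalized growth inhibition is determined in mgt1 yeast, a strain selected for a defined alteration in DNA repair or cell cycle control.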
# [4] = NCI Yeast Anticancer Drug Screen. Data for the rad50 strain (AID 155);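 further: 0% = growth of vehicle-only cultures of the same strain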; settings: S. cerevisiae rad50 strain growth inhibition, hits give high values
# In short: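 Yeast carrying a defined DNA repair defect were exposed to test compounds, and growth was compared with vehicle-treated controls to give percent inhibition.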
# [5] = NCI Yeast Anticancer Drug Screen. Data for the mec2-1 strain (AID 157); settings: S. cerevisiae mec2-1 strain, hits give high values
# In short: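 Mutant yeast (mec2-1) grown with compound; growth inhibition relative to vehicle control reported.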
# [6] = NCI Yeast Anticancer Drug Screen. Data for the rad14 strain (AID 159);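 further: 0% = growth of vehicle-treated control cultures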; settings: S. cerevisiae rad14 strain growth inhibition, hits give high values
# In short: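 Yeast cells carrying a defined DNA-repair defect were exposed to compounds, and growth inhibition was calculated relative to vehicle-treated control cultures.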
# [7] = NCI Yeast Anticancer Drug Screen. Data for the sgs1 mgt1 strain (AID 161);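 further: 0% = growth of cultures given vehicle only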; settings: S. cerevisiae sgs1 mgt1 strain, hits give high values
# In short: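 Percent growth inhibition was derived by comparing compound-exposed mutant yeast with vehicle-exposed cultures. The strain carries alterations in DNA damage repair.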
# [8] = NCI Yeast Anticancer Drug Screen. Data for the CLN2oe strain (AID 163);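 further: 0% = growth of vehicle-only control cultures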; settings: S. cerevisiae CLN2oe strain, hits give high values
# In short: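 Compounds are applied to yeast harbouring a defined cell-cycle control change; reduced growth compared with vehicle-treated controls gives the value.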
# [9] = NCI Yeast Anticancer Drug Screen. Data for the cln2 rad14 strain (AID 165);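 further: 0% = growth equal to vehicle treated cultures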; settings: S. cerevisiae cln2 rad14 strain, hits give high values
# In short: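 Readout is yeast growth inhibition versus vehicle-treated controls, using a strain with cln2 and rad14 alterations exposed to compound.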
# [10] = NCI Yeast Anticancer Drug Screen. Data for the bub3 strain (AID 167); settings: S. cerevisiae bub3 mutant strain, hits give high values
# In short: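 Compounds were applied to a genetically altered yeast strain carrying a cell-cycle control defect. Growth inhibition was scored against vehicle-treated controls.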
# [11] = NCI Yeast Anticancer Drug Screen. Data for the wt2 strain (AID 169);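 further: 0% = growth of vehicle-treated yeast cultures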; settings: S. cerevisiae wt2 strain growth inhibition, hits give high values
# In short: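 Against vehicle-treated controls, the growth of yeast exposed to each compound was compared, and the inhibition was recorded.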
# [12] = NCI Yeast Anticancer Drug Screen. Data for the mlh1 strain (AID 171);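 further: 0% = growth of vehicle-treated control cultures of the same strain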; settings: S. cerevisiae mlh1 strain growth inhibition, hits give high values
# In short: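 Measured: yeast growth. Reference: vehicle-treated controls. Organism: strain with a defined alteration affecting DNA damage repair or cell cycle control, treated with compound.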
# [13] = NCI Yeast Anticancer Drug Screen. Data for the sgs1 strain (AID 173);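 further: 0% = growth of vehicle-only control cultures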; settings: S. cerevisiae sgs1 mutant, hits give high values
# In short: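 Each compound was added to cultures of the altered yeast strain. Growth was recorded, and inhibition was derived by comparison with vehicle controls.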
# [14] = NCI Yeast Anticancer Drug Screen. Data for the mlh1 rad18 strain (AID 175); settings: S. cerevisiae mlh1 rad18 strain growth inhibition, hits give high values
# In short: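 Genetically defined yeast (DNA repair-deficient) exposed to compounds; growth inhibition determined relative to vehicle.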
# [15] = NCI Yeast Anticancer Drug Screen. Data for the rad52 strain (AID 147);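 further: 0% = growth of vehicle-treated control cultures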; settings: S. cerevisiae rad52 mutant growth inhibition, hits give high values
# In short: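 The repair-mutant yeast strain was incubated with compounds, then growth was read and inhibition derived relative to vehicle.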
# [16] = NCI Yeast Anticancer Drug Screen. Data for the rad18 strain (AID 177); settings: S. cerevisiae rad18 mutant growth inhibition, hits give high values
# In short: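 Vehicle-treated cultures served as the baseline for scoring compound-induced growth inhibition in DNA-repair-mutant yeast.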
# [17] = at 5.0 µM (retest, dose inferred, filed as 0.5)
# [18] = at 50.0 µM (retest, dose inferred, filed as 5.0)
smiles,measurement,setting,value
C[Si](C)(C)Cc1ccccc1C(=O)O,growth inhibition,[1]; at 1.2 µM,1%
same,growth inhibition,[1]; at 3.7 µM,1%
same,growth inhibition,[1]; at 11.0 µM,4%
same,growth inhibition,[1]; at 33.0 µM,38%
same,growth inhibition,[1]; at 100.0 µM,99% (active)
same,growth inhibition,[2]; at 1.2 µM,-2%
same,growth inhibition,[2]; at 3.7 µM,1%
same,growth inhibition,[2]; at 11.0 µM,0%
same,growth inhibition,[2]; at 33.0 µM,4%
same,growth inhibition,[2]; at 100.0 µM,3%
same,growth inhibition,[3]; at 1.2 µM,1%
same,growth inhibition,[3]; at 3.7 µM,6%
same,growth inhibition,[3]; at 11.0 µM,-2%
same,growth inhibition,[3]; at 33.0 µM,15%
same,growth inhibition,[3]; at 100.0 µM,99% (active)
same,growth inhibition,[4]; at 1.2 µM,4%
same,growth inhibition,[4]; at 3.7 µM,9%
same,growth inhibition,[4]; [17],2%
same,growth inhibition,[4]; at 11.0 µM,4%
same,growth inhibition,[4]; at 33.0 µM,56%
same,growth inhibition,[4]; [18],80% (active)
same,growth inhibition,[4]; at 50.0 µM,97.7% (active)
same,growth inhibition,[4]; at 100.0 µM,98% (active)
same,growth inhibition,[5]; at 1.2 µM,4%
same,growth inhibition,[5]; at 3.7 µM,4%
same,growth inhibition,[5]; [17],8%
same,growth inhibition,[5]; at 11.0 µM,8%
same,growth inhibition,[5]; at 33.0 µM,29%
same,growth inhibition,[5]; [18],86% (active)
same,growth inhibition,[5]; at 50.0 µM,97% (active)
same,growth inhibition,[5]; at 100.0 µM,98% (active)
same,growth inhibition,[6]; at 1.2 µM,1%
same,growth inhibition,[6]; at 3.7 µM,-4%
same,growth inhibition,[6]; at 11.0 µM,0%
same,growth inhibition,[6]; at 33.0 µM,32%
same,growth inhibition,[6]; at 100.0 µM,99% (active)
same,growth inhibition,[7]; [17],9%
same,growth inhibition,[7]; [18],38%
same,growth inhibition,[7]; at 50.0 µM,97.4% (active)
same,growth inhibition,[8]; at 1.2 µM,9%
same,growth inhibition,[8]; at 3.7 µM,12%
same,growth inhibition,[8]; at 11.0 µM,11%
same,growth inhibition,[8]; at 33.0 µM,20%
same,growth inhibition,[8]; at 100.0 µM,99% (active)
same,growth inhibition,[9]; [17],33%
same,growth inhibition,[9]; [18],86% (active)
same,growth inhibition,[9]; at 50.0 µM,98% (active)
same,growth inhibition,[10]; at 1.2 µM,6%
same,growth inhibition,[10]; at 3.7 µM,8%
same,growth inhibition,[10]; [17],5%
same,growth inhibition,[10]; at 11.0 µM,2%
same,growth inhibition,[10]; at 33.0 µM,6%
same,growth inhibition,[10]; [18],17%
same,growth inhibition,[10]; at 50.0 µM,97% (active)
same,growth inhibition,[10]; at 100.0 µM,97% (active)
same,growth inhibition,[11]; at 1.2 µM,-1%
same,growth inhibition,[11]; at 3.7 µM,-3%
same,growth inhibition,[11]; at 11.0 µM,-1%
same,growth inhibition,[11]; at 33.0 µM,52%
same,growth inhibition,[11]; at 100.0 µM,99% (active)
same,growth inhibition,[12]; at 1.2 µM,3%
same,growth inhibition,[12]; at 3.7 µM,12%
same,growth inhibition,[12]; at 11.0 µM,3%
same,growth inhibition,[12]; at 33.0 µM,42%
same,growth inhibition,[12]; at 100.0 µM,99% (active)
same,growth inhibition,[13]; at 1.2 µM,-1%
same,growth inhibition,[13]; at 3.7 µM,1%
same,growth inhibition,[13]; at 11.0 µM,5%
same,growth inhibition,[13]; at 33.0 µM,65%
same,growth inhibition,[13]; at 100.0 µM,99% (active)
same,growth inhibition,[14]; [17],-2%
same,growth inhibition,[14]; [18],83% (active)
same,growth inhibition,[14]; at 50.0 µM,98.2% (active)
Cc1ccc(P(c2ccc(C)cc2)c2ccc(C)cc2)cc1,growth inhibition,[15]; at 1.2 µM,-11%
same,growth inhibition,[15]; at 3.7 µM,-12%
same,growth inhibition,[15]; at 11.0 µM,1%
same,growth inhibition,[15]; at 33.0 µM,11%
same,growth inhibition,[15]; at 100.0 µM,23%
same,growth inhibition,[1]; at 1.2 µM,-25%
same,growth inhibition,[1]; at 3.7 µM,-12%
same,growth inhibition,[1]; at 11.0 µM,-5%
same,growth inhibition,[1]; at 33.0 µM,1%
same,growth inhibition,[1]; at 100.0 µM,7%
same,growth inhibition,[2]; at 1.2 µM,-7%
same,growth inhibition,[2]; at 3.7 µM,-10%
same,growth inhibition,[2]; at 11.0 µM,-12%
same,growth inhibition,[2]; at 33.0 µM,-23%
same,growth inhibition,[2]; at 100.0 µM,-34%
same,growth inhibition,[6]; at 1.2 µM,-34%
same,growth inhibition,[6]; at 3.7 µM,-41%
same,growth inhibition,[6]; at 11.0 µM,-40%
same,growth inhibition,[6]; at 33.0 µM,-31%
same,growth inhibition,[6]; at 100.0 µM,-31%
same,growth inhibition,[8]; at 1.2 µM,8%
same,growth inhibition,[8]; at 3.7 µM,4%
same,growth inhibition,[8]; at 11.0 µM,4%
same,growth inhibition,[8]; at 33.0 µM,10%
same,growth inhibition,[8]; at 100.0 µM,18%
same,growth inhibition,[11]; at 1.2 µM,-17%
same,growth inhibition,[11]; at 3.7 µM,-15%
same,growth inhibition,[11]; at 11.0 µM,-15%
same,growth inhibition,[11]; at 33.0 µM,5%
same,growth inhibition,[11]; at 100.0 µM,13%
same,growth inhibition,[12]; at 1.2 µM,-30%
same,growth inhibition,[12]; at 3.7 µM,-36%
same,growth inhibition,[12]; at 11.0 µM,-16%
same,growth inhibition,[12]; at 33.0 µM,-6%
same,growth inhibition,[12]; at 100.0 µM,13%
same,growth inhibition,[13]; at 1.2 µM,-27%
same,growth inhibition,[13]; at 3.7 µM,-27%
same,growth inhibition,[13]; at 11.0 µM,4%
same,growth inhibition,[13]; at 33.0 µM,18%
same,growth inhibition,[13]; at 100.0 µM,39%
same,growth inhibition,[16]; at 1.2 µM,-1%
same,growth inhibition,[16]; at 3.7 µM,-4%
same,growth inhibition,[16]; at 11.0 µM,9%
same,growth inhibition,[16]; at 33.0 µM,28%
same,growth inhibition,[16]; at 100.0 µM,34%
CN(C)/N=N/c1nc[nH]c1C(N)=O,growth inhibition,[15]; at 1.2 µM,-2%
same,growth inhibition,[15]; at 3.7 µM,1%
same,growth inhibition,[15]; at 11.0 µM,8%
same,growth inhibition,[15]; at 33.0 µM,31%
same,growth inhibition,[15]; at 100.0 µM,95% (active)
same,growth inhibition,[1]; at 1.2 µM,0%
same,growth inhibition,[1]; at 3.7 µM,-1%
same,growth inhibition,[1]; at 11.0 µM,-3%
same,growth inhibition,[1]; at 33.0 µM,-1%
same,growth inhibition,[1]; at 100.0 µM,88% (active)
same,growth inhibition,[2]; at 1.2 µM,-3%
same,growth inhibition,[2]; at 3.7 µM,-2%
same,growth inhibition,[2]; at 11.0 µM,0%
same,growth inhibition,[2]; at 33.0 µM,8%
same,growth inhibition,[2]; at 100.0 µM,32%
same,growth inhibition,[4]; at 1.2 µM,-2%
same,growth inhibition,[4]; at 3.7 µM,0%
same,growth inhibition,[4]; at 11.0 µM,7%
same,growth inhibition,[4]; at 33.0 µM,20%
same,growth inhibition,[4]; at 100.0 µM,97% (active)
same,growth inhibition,[5]; at 1.2 µM,0%
same,growth inhibition,[5]; at 3.7 µM,0%
same,growth inhibition,[5]; at 11.0 µM,1%
same,growth inhibition,[5]; at 33.0 µM,5%
same,growth inhibition,[5]; at 100.0 µM,98% (active)
same,growth inhibition,[6]; at 1.2 µM,-2%
same,growth inhibition,[6]; at 3.7 µM,-2%
same,growth inhibition,[6]; at 11.0 µM,0%
same,growth inhibition,[6]; at 33.0 µM,-1%
same,growth inhibition,[6]; at 100.0 µM,98% (active)
same,growth inhibition,[8]; at 1.2 µM,1%
same,growth inhibition,[8]; at 3.7 µM,2%
same,growth inhibition,[8]; at 11.0 µM,0%
same,growth inhibition,[8]; at 33.0 µM,0%
same,growth inhibition,[8]; at 100.0 µM,99% (active)
same,growth inhibition,[10]; at 1.2 µM,2%
same,growth inhibition,[10]; at 3.7 µM,1%
same,growth inhibition,[10]; at 11.0 µM,-2%
same,growth inhibition,[10]; at 33.0 µM,46%
same,growth inhibition,[10]; at 100.0 µM,96% (active)
same,growth inhibition,[11]; at 1.2 µM,-5%
same,growth inhibition,[11]; at 3.7 µM,-1%
same,growth inhibition,[11]; at 11.0 µM,-2%
same,growth inhibition,[11]; at 33.0 µM,-2%
same,growth inhibition,[11]; at 100.0 µM,98% (active)
same,growth inhibition,[12]; at 1.2 µM,-2%
same,growth inhibition,[12]; at 3.7 µM,-2%
same,growth inhibition,[12]; at 11.0 µM,0%
same,growth inhibition,[12]; at 33.0 µM,0%
same,growth inhibition,[12]; at 100.0 µM,97% (active)
same,growth inhibition,[13]; at 1.2 µM,-1%
same,growth inhibition,[13]; at 3.7 µM,-2%
same,growth inhibition,[13]; at 11.0 µM,1%
same,growth inhibition,[13]; at 33.0 µM,6%
same,growth inhibition,[13]; at 100.0 µM,98% (active)
same,growth inhibition,[16]; at 1.2 µM,-3%
same,growth inhibition,[16]; at 3.7 µM,0%
same,growth inhibition,[16]; at 11.0 µM,8%
same,growth inhibition,[16]; at 33.0 µM,42%
same,growth inhibition,[16]; at 100.0 µM,98% (active)
